TSHR agonist = qHTS Assay for Agonists of the Thyroid Stimulating Hormone Receptor. Thyrotropin receptor (Homo sapiens), P16473. HEK293-CNG-TSHR cells (CNG channel as cAMP sensor), membrane potential dye, cAMP. Potency, µM (series often up to 57.1 µM), for inactives: at the highest dose activation, most hits filed as activators. 73,000 compounds, 0.48% hits; active = well fitted activation curve with a large enough effect in the main read-out, with a control signal flat, not every such curve was filed as active; inconclusive = small, poorly fitted or top-dose-only effect, or a change in a side signal; inactive = no such curve, though single readings can be large or run the other way; % of control where 0% means no effect;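 note: the control signal comes from parental cells without the receptor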
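HEK 293 cells stably expressing TSHR and a modified CNG channel, with CNG-only parental cells as counterscreen, were preloaded 60 min at room temperature with membrane potential dye containing 100 uM RO 20-1724. Compound exposure was 30 min, and depolarization was read as fluorescence at 590 nm.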
GBA activity = Glucocerebrosidase | Lysosomal acid glucosylceramidase (Homo sapiens), P04062 | purified enzyme, resorufin glucoside fluorescence (screen aimed at inhibitors), 20 min | Potency, µM | 48,000 compounds, 1.1% hits; in the data active = potency below about 15 µM; inconclusive = mostly about 16 µM to 33 µM;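 note: the screen sought inhibitors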
Target sequence (P04062 whole entry, looked up): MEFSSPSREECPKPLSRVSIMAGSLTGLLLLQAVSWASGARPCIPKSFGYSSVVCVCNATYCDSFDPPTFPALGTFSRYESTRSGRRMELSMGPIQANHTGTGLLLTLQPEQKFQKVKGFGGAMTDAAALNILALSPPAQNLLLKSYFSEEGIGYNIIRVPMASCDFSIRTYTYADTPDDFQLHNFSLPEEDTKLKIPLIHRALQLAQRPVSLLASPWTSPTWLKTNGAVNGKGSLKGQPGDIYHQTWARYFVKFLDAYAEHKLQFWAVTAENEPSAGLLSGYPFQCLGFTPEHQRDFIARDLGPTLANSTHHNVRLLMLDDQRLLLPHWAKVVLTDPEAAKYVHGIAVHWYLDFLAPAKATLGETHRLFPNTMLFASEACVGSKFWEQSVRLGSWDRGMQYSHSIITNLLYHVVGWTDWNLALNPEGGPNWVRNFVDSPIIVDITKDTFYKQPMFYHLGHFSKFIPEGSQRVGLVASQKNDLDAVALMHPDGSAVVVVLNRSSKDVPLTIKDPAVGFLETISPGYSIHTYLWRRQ
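Compounds titrated against 0.2 nM normal enzyme, 30 uM resorufin beta-D-glucopyranoside substrate, citrate/phosphate buffer with taurocholate and tween-20, pH 5.9. Reaction ran 20 min at room temperature; fluorescence (Ex 548/Em 600) gave AC50.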
Bst PK mod = Pyruvate Kinase; purified pyruvate kinase, luminescence ATP production; ribose 5-phosphate activator present at AC10; Potency, µM; 51,000 compounds, 1.2% hits; AID 361, 2006; in the data active = potency below about 11 µM; inconclusive = mostly about 12 µM to 25 µM;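 the screen sought inhibitors and activators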;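 note: scaled between full activation by ribose 5 phosphate and full inhibition by luteolin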
HEK293 cAMP cs = qHTS Assay for Agonists of the Thyroid Stimulating Hormone Receptor: Activators of Intracellular cAMP Concentrations in Parental HEK 293. 73,000 compounds, 2.5% hits. parental HEK293 CNG cAMP sensor, membrane potential fluorescence. Potency, µM (highest dose often 57.1 µM), for inactives: at the highest dose activation, actives largely listed as activators; note: % of control where 0% means no effect; nearly all actives have a fitted effect of over 55% in size
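Counterscreen for endogenous-receptor signalling: CNG-channel HEK 293 cells report cAMP rise by membrane depolarization. After 60 min dye equilibration with 100 uM RO 20-1724, compounds incubated 30 min before bottom-read fluorescence at 590 nm.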
Luciferase inh = qHTS Assay for Inhibitors of Firefly Luciferase; 72,000 compounds, 2.2% hits; purified firefly luciferase, luminescence, 8 min; Potency, µM (top dose mostly 57.1 µM), inactives show top-dose activity change, negative = inhibition, actives largely listed as inhibitors; AID 411, 2009; note: % is set by controls: 0 for no effect and ±100 for the full control effect; nearly all actives have a fitted effect of over 40% in size
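Titration-based qHTS; buffer 50 mM imidazole pH 7.2, 50 mM KCl, 7 mM MgCl2, 10 uM ATP, 0.01% Tween 20, 0.05% BSA; luciferase/luciferin detector mix added after compound; 8 min, ambient; luminescence.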
An asterisk follows results filed as active; [ ] = another dose, or the depositor's remark. Only some compounds are listed: those with a hit (about 5.8% of all), similar ones and a draw of the others. Unless noted, calls come from the whole dose curve; as a rule, active = well fitted curve in the direction sought with a large enough effect; inconclusive = small, poorly fitted or top-dose-only effect, or another doubt; inactive = no such curve, though single readings can be large; an effect the other way counts as inactive or inconclusive. Potency is the fitted concentration of half-maximal effect.

What do the screens show for `Nc1nc(-c2ccc3c(c2)CCCC3)cs1`?
TSHR agonist: -18%; GBA activity: inactive; Bst PK mod: inconclusive; HEK293 cAMP cs: -17%; Luciferase inh: 13µM*

Results for O=C(O)c1nnsc1-c1ccc(-c2snnc2C(=O)O)cc1 ?
TSHR agonist: -6%[11.4 µM]; HEK293 cAMP cs: 9%[11.4 µM]; Luciferase inh: 3%[11.4 µM]

Results for COC(=O)[C@@]1(Cc2ccc(F)cc2)[C@H]2c3cc(C(=O)N(C)C)n(Cc4cc(F)c(F)c(F)c4)c3C[C@H]2CN1C(=O)c1ccccc1 ?
TSHR agonist: -8%; HEK293 cAMP cs: 27%

What do the screens show for `CC(C)(C)c1ccc(-c2nc(C#N)c(NCc3ccncc3)o2)cc1`?
TSHR agonist: 6%; GBA activity: >77; HEK293 cAMP cs: -5%; Luciferase inh: 20µM*

Results for O=C(NC1CC1)c1cccc(Nc2ccc(-c3ccc4c(c3)OCCO4)nn2)c1 ?
TSHR agonist: 8%; GBA activity: >77; Bst PK mod: 1.5*; HEK293 cAMP cs: 16%; Luciferase inh: 2µM*

How did c1ccc(-c2nnc(-c3ccccn3)nn2)nc1 do in these assays?
TSHR agonist: -4%; GBA activity: >77; Bst PK mod: 7.1*; HEK293 cAMP cs: -3%; Luciferase inh: inconclusive

What do the screens show for `CCCCCCCCC`?
TSHR agonist: inconclusive; HEK293 cAMP cs: -37%

Results for Cc1ccc(/C=N/c2sc3c(c2C#N)CCCCC3)o1 ?
TSHR agonist: -2%; GBA activity: inconclusive; Bst PK mod: >57; HEK293 cAMP cs: 6%; Luciferase inh: 1%

What do the screens show for `O=C(COC(=O)CSc1nnc(-c2ccc(Cl)cc2)o1)NCc1ccc2c(c1)OCO2`?
TSHR agonist: -1%; GBA activity: 11*; Bst PK mod: >57; HEK293 cAMP cs: 4%; Luciferase inh: -1%

Results for COc1ccc(CNc2n[nH]c(NCc3ccc(OC)c(OC)c3)n2)cc1OC ?
TSHR agonist: 2%; GBA activity: >77; Bst PK mod: >57; HEK293 cAMP cs: 2%; Luciferase inh: 3%

What do the screens show for `O=c1/c(=C/c2ccco2)sc2nc(-c3ccccc3Br)nn12`?
TSHR agonist: -19%; GBA activity: inactive; Bst PK mod: >57; HEK293 cAMP cs: -29%; Luciferase inh: -27%

Results for CCN1C(=O)[C@H]2[C@H]3[C@H](O)[C@H](O)C/C(=N/OCc4ccccc4)[C@H]3CC[C@@H]2C1=O ?
TSHR agonist: 2%[11.4 µM]; HEK293 cAMP cs: 18%[11.4 µM]; Luciferase inh: -1%[11.4 µM]

Results for O=c1c(O)c(-c2ccc(O)c(O)c2)oc2c(OC[C@H]3O[C@@H](O)[C@@H](O)[C@H](O)[C@@H]3O)c(O)cc(O)c12 ?
TSHR agonist: 10%; HEK293 cAMP cs: -1%; Luciferase inh: -2%[11.4 µM]

What do the screens show for `c1ccc(-c2cccc(-c3ccccn3)n2)nc1`?
TSHR agonist: -1%; GBA activity: >77; Bst PK mod: >11; HEK293 cAMP cs: -4%; Luciferase inh: -5%

Results for Clc1nc(NCCc2ccccc2)c2ncn(-c3ccccc3)c2n1 ?
TSHR agonist: inconclusive; HEK293 cAMP cs: inconclusive; Luciferase inh: 1%[11.4 µM]

Results for COc1cccc(-c2nccc(NCc3ccccc3)n2)c1 ?
TSHR agonist: inconclusive; HEK293 cAMP cs: inconclusive; Luciferase inh: -21%[2.29 µM]

What do the screens show for `Cc1nnc2n(Cc3ccccc3)c(=O)c3c4c(sc3n12)CCCC4`?
TSHR agonist: 7%; GBA activity: >77; Bst PK mod: >57; HEK293 cAMP cs: 17%; Luciferase inh: -1%

How did O=C(O)[C@@H](Br)[C@@H](Br)c1ccccc1[N+](=O)[O-] do in these assays?
TSHR agonist: 2%[11.4 µM]; HEK293 cAMP cs: 5%[11.4 µM]; Luciferase inh: 2%[11.4 µM]

What do the screens show for `C[C@@H](C(=O)NCC1CC1)[C@H]1C[C@]1(C)[C@H](NC(=O)OCc1ccccc1)c1ccccc1`?
TSHR agonist: inconclusive; HEK293 cAMP cs: 10µM*

What do the screens show for `Cc1cc(N)n2ncc(-c3cccc(Br)c3)c2n1`?
TSHR agonist: -21%[11.4 µM]; HEK293 cAMP cs: -23%[11.4 µM]; Luciferase inh: inconclusive

What do the screens show for `CCN1CCC[C@@H](OC(=O)C(c2ccccc2)c2ccccc2)C1`?
TSHR agonist: 11%[25.6 µM]; HEK293 cAMP cs: 11%[25.6 µM]; Luciferase inh: 1%[25.5 µM]

What do the screens show for `CN(C)Cc1ccccc1-c1nc(N(C)Cc2ccco2)c2ccccc2n1`?
TSHR agonist: inconclusive; HEK293 cAMP cs: 13µM*; Luciferase inh: 0%[2.29 µM]

Results for CC(C)CCn1cnc2c(c1=O)c1nc3ccccc3nc1n2Cc1ccc2c(c1)OCO2 ?
TSHR agonist: 5%; GBA activity: 6.1*; Bst PK mod: >57; HEK293 cAMP cs: 17%; Luciferase inh: 3%

What do the screens show for `CCCCOc1ccc(-c2nnc(-c3ccncc3)o2)cc1`?
TSHR agonist: inconclusive; GBA activity: >77; Bst PK mod: 5.6*; HEK293 cAMP cs: inconclusive; Luciferase inh: 0%

What do the screens show for `COc1ccc(OCC(O)Cn2c(=N)n(Cc3ccccc3)c3ccccc32)cc1` (stereo not given)?
TSHR agonist: inconclusive; GBA activity: 14*; Bst PK mod: >57; HEK293 cAMP cs: -39%; Luciferase inh: -1%

Results for O=C(OCc1c(Cl)cccc1Cl)c1ccccn1 ?
TSHR agonist: inconclusive; GBA activity: >77; Bst PK mod: 3.8*; HEK293 cAMP cs: inconclusive; Luciferase inh: 0%

How did Cc1nn(C(=O)c2cccnc2)c(C)c1C do in these assays?
TSHR agonist: inconclusive; GBA activity: >77; Bst PK mod: >57; HEK293 cAMP cs: 6.3µM*; Luciferase inh: 2%

What do the screens show for `CC(C)S`?
TSHR agonist: -1%; HEK293 cAMP cs: 12%

Results for CCOC(=O)c1ccc(NC(=O)N2CCN(CCc3ccccc3)CC2)cc1 ?
TSHR agonist: 1%; GBA activity: >77; HEK293 cAMP cs: -6%; Luciferase inh: 25µM*

What do the screens show for `CCCSc1ncnc2c1oc1ccccc12`?
TSHR agonist: 5%; GBA activity: >77; HEK293 cAMP cs: 11%; Luciferase inh: -6%

How did CCC[C@@H]1C[C@@]1(CCC)C(NC(=O)c1ccco1)c1ccc(Cl)cc1 (stereo not given in full) do in these assays?
TSHR agonist: inconclusive; HEK293 cAMP cs: 10µM*

Results for CC(C)(CNC(=O)c1cccs1)CNC(=O)c1cccs1 ?
TSHR agonist: inconclusive; HEK293 cAMP cs: 32µM*; Luciferase inh: 0%

Results for COC(=O)NC(c1cccc(C)c1)[C@]1(C(C)=O)CCCC1=O (stereo not given in full) ?
TSHR agonist: -2%[11.4 µM]; HEK293 cAMP cs: 1%[11.4 µM]

How did O=C(NCc1nc2ccccc2[nH]1)c1cccs1 do in these assays?
TSHR agonist: inconclusive; HEK293 cAMP cs: 5µM*; Luciferase inh: -5%
